# Compounds with a hit are over-represented: about 7.5% of the library has one in this group of screens.
# NPC1 prom act – NPC1 promoter activation; Huh7 NPC1 promoter luciferase reporter, 24 h; Potency, µM (titrated, usually from 9.22 µM), for inactives: top-dose activation, usual class: activators; hit rate 2.4% among 320,000; note: % of control where 0% means no effect; nearly all actives have a fitted effect of over 60% in size
#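 Cells: Huh7 expressing luciferase under the NPC1 promoter, 1500/well. Seeded 2 h, compound added, incubated 24 h at 37 °C. Luciferase reagent, 10 min ambient, then luminescence.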
# ELG1 genotox – inducers of genotoxicity in HEK293T ELG1-luciferase cells | HEK293T ELG1-luciferase reporter, luminescence, 16 h | Potency, µM (series often up to 46 µM), for inactives: at the top dose activity change, positive = activation, actives largely listed as activators | hit rate 1.3% among 330,000 | AID 504466; note: % of control where 0% means no effect; nearly all actives have a fitted effect of over 60% in size
#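 Quantitative HTS format in 1536-well plates. HEK293T ELG1-luciferase reporter cells receive test compound and are incubated 16 hr at 37 °C, 5% CO2; ONE-Glo added, 30 min room temperature, then luminescence read.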
# KinaseGlo FLuc – counter-screen: inhibitors of Kinase-Glo firefly luciferase. Kinase-Glo luciferase, ATP luminescence, 8 min. Potency, µM (highest dose often 38.3 µM), without a hit: at the top dose activity change, negative = inhibition, actives largely listed as inhibitors. hit rate 0.28% among 200,000; note: % is set by controls: 0 for no effect and ±100 for the full control effect; nearly all actives have a fitted effect of over 60% in size
#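 Kinase-Glo luciferase light output from ATP and luciferin was measured with 10 uM ATP, within the enzyme's linear range. Buffer: 50 mM imidazole pH 7.2, 50 mM KCl, 7 mM MgCl2, 0.01% Tween 20, 0.05% BSA; luminescence read after 8 min at ambient temperature.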
# FLuc counter – firefly luciferase modulation, counter-screen for miR-21 project; P08659; hit rate 6.9% among 360,000; purified FLuc, Km substrates, luminescence inhibition; Potency, µM (doses to about 57.5 µM), for the others: top-dose activity change, negative = inhibition, hits mostly inhibitors;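 note: plate controls were vehicle for no effect and reference inhibitor for full effect; nearly all actives have a fitted effect of over 55% in size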
# Target sequence (P08659 whole entry, looked up): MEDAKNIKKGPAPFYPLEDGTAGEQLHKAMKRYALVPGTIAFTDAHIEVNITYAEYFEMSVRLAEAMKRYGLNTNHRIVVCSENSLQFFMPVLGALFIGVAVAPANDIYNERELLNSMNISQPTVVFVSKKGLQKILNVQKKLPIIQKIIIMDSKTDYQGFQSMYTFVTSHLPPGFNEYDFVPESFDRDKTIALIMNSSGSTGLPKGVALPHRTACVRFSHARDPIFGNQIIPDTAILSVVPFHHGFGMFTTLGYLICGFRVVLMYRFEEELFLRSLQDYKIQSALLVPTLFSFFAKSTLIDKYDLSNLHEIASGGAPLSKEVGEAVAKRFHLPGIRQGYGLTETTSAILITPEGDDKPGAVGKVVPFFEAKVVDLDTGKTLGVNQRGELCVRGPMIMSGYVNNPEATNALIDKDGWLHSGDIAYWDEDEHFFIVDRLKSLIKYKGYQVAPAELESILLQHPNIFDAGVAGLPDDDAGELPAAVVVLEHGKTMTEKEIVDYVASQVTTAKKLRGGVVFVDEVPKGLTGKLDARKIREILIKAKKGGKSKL
#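 Purified P. pyralis luciferase, 10 nM final, with Km-level 10 uM D-luciferin and 10 uM ATP in 50 mM Tris acetate pH 7.5, 10 mM Mg acetate, 0.01% Tween-20, 0.05% BSA; 6-point qHTS titration about 60 µM downward; luminescence read.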
# SMN2 splice enh – increases expression of the SMN2 splice variant; HEK293 SMN2-luciferase splicing reporter, luminescence, 30-36 h; Potency, µM (series often up to 46.1 µM), for inactives: at the highest dose activity change, positive = activation, usual class: activators; hit rate 2.8% among 210,000; note: % of control where 0% means no effect; nearly all actives have a fitted effect of over 55% in size
#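 HEK293 cells carry an SMN2 minigene-luciferase reporter in which exon 7 inclusion puts luciferase in frame. Cells were seeded at 2000 cells/well, attached for 10-12 hours, then exposed to compounds for 30-36 hours at 37C before ONE-Glo luminescence.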
# Rab9 promoter act – activators of Rab9 promoter. Huh7 Rab9 promoter-luciferase reporter, luminescence, 24 h. Potency, µM (top dose mostly 9.22 µM), without a hit: at the top dose activation, negative = inhibition, most hits filed as activators. hit rate 2.8% among 320,000; note: % of control where 0% means no effect; nearly all actives have a fitted effect of over 60% in size
#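 Using Huh7 cells stably transfected with Rab9 promoter–luciferase, compounds were incubated 24 h at 37 °C, 5% CO2; luciferase luminescence was read 10 min after reagent addition.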
# Numbers without * were called inactive; ? = inconclusive; . = no result given; [ ] = dose if it differs, or a comment. Calls come from the whole dose curve; as a rule, active = well fitted curve in the direction sought with a large enough effect; inconclusive = small, poorly fitted or top-dose-only effect, or another doubt; inactive = no such curve, though single readings can be large; an effect the other way counts as inactive or inconclusive. Potency is the fitted concentration of half-maximal effect.
SMILES,NPC1 prom act,ELG1 genotox,KinaseGlo FLuc,FLuc counter,SMN2 splice enh,Rab9 promoter act
COc1cc(Cl)c(S(=O)(=O)NCCc2c(C)[nH]c3c(C)cccc23)cc1Cl,.,.,.,-2%,1%,.
Cc1nc2ccc(NS(=O)(=O)c3ccc(F)c(F)c3)cc2s1,-2%,-1%,.,0%,.,-11%
Brc1ccc(NC2=Nc3ccccc3CC2)cc1,3.2µM*,18%,-12%,3.8µM*,10µM*,?
Cc1sc(NC(=O)/C=C/c2ccc(C(C)C)cc2)c(C#N)c1C,-4%,5%,0%,-5%,-5%,2%
CCCCOc1ccc(-c2nc(-c3cccnc3)no2)cc1,3.5µM*,6.5µM*,-3%,4.3µM*,13µM*,2µM*
COc1ccc(-c2nc(=S)[nH][nH]2)cc1,0%,8%,0%,0%,8%,10%
O=C(COc1ccccc1)NCC(=O)NC1=NCCS1,12%,3%,-1%,-7%,-3%,-2%
COc1ccc(-c2cc3nc(C)cc(C)n3n2)cc1,3.2µM*,?,10%,7.6µM*,10µM*,3.5µM*
Cc1occc1C(=O)NNC(=O)c1cccc(F)c1,0%,3%,3%,-2%,12%,8%
COc1ccc(-n2c(SCc3ccccc3F)nc3c([nH]c4ccccc43)c2=O)cc1OC,.,.,.,0%,.,.
CCN(CC(=O)Nc1c(F)cccc1F)C(=O)CCNS(=O)(=O)c1ccccc1C(F)(F)F,1%,-2%,.,3%,.,0%
CCOC(=O)c1c(C)[nH]c(C2=NNC(=NC3CC3)SC2)c1C,?,0.58µM*,-17%,0.6µM*,-79%,?
CC(C)c1cc(-c2nc(-c3cccc(Cl)c3)no2)n[nH]1,.,.,.,6.7µM*,.,.
C[C@@H]1[C@H](C)CC[C@@]2(C(=O)O)CC[C@]3(C)C(=CC[C@H]4[C@@]5(C)CC[C@@H](O)C(C)(C)[C@@H]5CC[C@@]43C)[C@@H]12,.,.,-1%[17.1 µM],.,3%[20.6 µM],.
CCN(c1ccc(OC)cc1)S(=O)(=O)c1ccc2[nH]c(=O)ccc2c1,.,.,.,5.4µM*,.,.
Cn1c(SCC2CCCO2)nnc1-c1ccncc1 (stereo unspecified),1%,2%,-1%,6%,-4%,4%
Oc1ccc(Br)cc1/C=N/N1CCN(Cc2ccccc2)CC1,15%,3%,2%,?,-18%,3%
Cc1ccc(-c2cc(C(=O)N/N=C/c3ccc(Cl)cc3)n[nH]2)o1,-2%,-3%,.,?,.,0%
O=C(OCCc1ccccc1)c1cc(O)c(O)c(O)c1,-2%,?,.,24µM*,.,16%
Clc1ccccc1-c1csc(Nc2cccnc2)n1,2.8µM*,8%,.,?,.,?
O=C(N/N=C/c1cccc(O)c1)c1csc2ccccc12,16%,16%,-4%,21µM*,0%,-5%
O=C(CNC(=O)c1ccc(Cl)cc1Cl)OCCOc1ccccc1,15%,7%,.,17µM*,.,13%
O=C(CC1S/C(=N/N=C/c2cccnc2)NC1=O)Nc1ccccc1 (stereo unspecified),-4%,-11%,2%,?,-3%,-2%
COc1ccc(NC(=O)c2cc(F)c(F)cc2Cl)cc1Cl,?,?,.,13µM*,.,?
Cc1c(C(=O)N(C)C2CC(C)(C)NC(C)(C)C2)oc2c(F)cccc12,0%,-4%,.,2%,.,0%
SMILES,NPC1 prom act,ELG1 genotox,KinaseGlo FLuc,FLuc counter,SMN2 splice enh,Rab9 promoter act
COc1cccc(/C=C/C(=O)c2ccc(C)c([N+](=O)[O-])c2)c1,-1%,7%,0%,?,119%,-4%
CC(C)(C)C(=O)N1CCc2cc(-c3csc(N)n3)ccc21,0.35µM*,?,-7%,0.24µM*,?,0.089µM*
Cc1ccc(OCC(=O)Nc2ccon2)c([N+](=O)[O-])c1,3.2µM*,10µM*,.,8.5µM*,.,3.2µM*
COc1ccc(S(=O)(=O)Nc2cccc3c2O[C@H](CN(C)C(=O)Nc2ccccc2)[C@@H](C)CN([C@H](C)CO)C3=O)cc1,.,5%,.,.,.,.
CC(C)c1ccc(NC(=O)N(CCc2nc3ccccc3[nH]2)C2CCCC2)cc1,7%,2%,0%,7.6µM*,-3%,4%
CCOc1cc(Cl)c(NC(=O)CC)cc1OCC,-3%,7%,-1%,-3%,9%,0%
CC(=O)c1c(C)[nH]c(C(=O)Nc2ccc(C)cn2)c1C,0.71µM*,?,-14%,0.43µM*,0.79µM*,0.25µM*
O=C(Nc1ccccc1)c1cc(-c2ccccc2Cl)no1,?,?,-18%,0.76µM*,?,23%
CCn1cnc2sc(-c3ccccc3)cc2c1=O,1.3µM*,3.7µM*,-4%,6µM*,10µM*,2.8µM*
CC[C@@H]1C(c2cccc(C)c2)=NN(c2ccc(Br)cc2)[C@H]1C(=O)N1CCOC1=O,.,.,0%[39.9 µM],.,.,.
CCCOc1ccc(CNC(=O)c2oc3ccc4c(c3c2C)C(=O)CC(C)(CC)O4)cc1 (stereo unspecified),.,.,.,?,-23%,.
NC1=NC(=O)/C(=C/c2ccc(Br)cc2)S1,3%,1%,.,-12%,.,0%
O=C(Nc1nc2ccc(S(=O)(=O)N3CCOCC3)cc2s1)c1cccs1,27%,3%,.,19µM*,.,28%
CCCN=C1N(C)C[C@@H]2[C@@H]3C(=O)N(C)C(=O)[C@@H]3[C@](C)(C(=O)OC)N12,.,0%,.,.,.,.
O=C(O)c1ccccc1NS(=O)(=O)c1cccc(NS(=O)(=O)c2cc(Br)ccc2Br)c1,.,5%,.,.,.,.
CCc1ccc2[nH]c(=O)c(-c3ccccc3)c(O)c2c1,-3%,3%,.,21µM*,.,6%
CC1=NOC(=O)/C1=C\c1ccc(-c2cccc(Cl)c2)o1,-13%,-13%,-5%,11µM*,-50%,-10%
CC(C)(C)C1CCc2c(sc3ncn(N)c(=N)c23)C1 (stereo unspecified),-2%,-10%,.,-3%,.,-2%
O=C(Nc1ccc2c(c1)OCCO2)c1ccccc1,0.45µM*,3.7µM*,.,3.4µM*,.,0.79µM*
C/C(=N\OC(=O)c1ccc(Cl)cc1)c1nccs1,1%,1%,-15%,0.48µM*,-19%,1%
COc1ccc(Cl)cc1NC(=S)NC(=O)c1ccco1,-18%,4%,.,?,.,-9%
COc1ccc(-n2ncc(C(=O)N3CCN(c4cc(C)ccc4C)CC3)c2C2CCN(C(=O)OC(C)(C)C)CC2)cc1,.,.,.,1%,.,.
Cc1ccc(NC(=O)c2sc(N)nc2C)cc1,2.5µM*,21µM*,.,21µM*,.,2.2µM*
COc1cc(C2Nc3cc(Cl)c(S(N)(=O)=O)cc3S(=O)(=O)N2)ccc1OCc1ccccc1 (stereo unspecified),-2%,16µM*,-5%,?,8%,-4%
O=C1CC(c2ccc(Cl)cc2)CC(O)=C1C=NCCO (stereo unspecified),-5%,-2%,.,-6%,.,0%
Cc1cccc(OCC(=O)Nc2nccs2)c1C,0.35µM*,2.1µM*,.,1.5µM*,.,0.35µM*

# Screening results (PubChem)
